Data taken from PubChem BioAssay AID2314 (National Center for Advancing Translational Sciences (NCATS), 2010).
Hit rate of the full screen: of about 300,000 compounds, about 37,000 (12%) were called active. Many of the other results were omitted from the sample, so actives are more common in it than they were. A number with no mark means an inactive call. Cut-off read from the data, not from the text of the source: active = max response mostly above about 13% (no sharp cut-off); inactive = mostly below about 14%.

Assay: Cycloheximide Counterscreen for Small Molecule Inhibitors of Shiga Toxin; note: read at 38.3 µM for the half of the compounds with a filed dose; 0% is about no effect
Conditions: cell reporter, cycloheximide protein synthesis inhibition counterscreen; hits give high values

Question: With `COC(=O)N/N=C/c1cn(CCCOc2ccc(C)cc2)c2ccccc12` as the compound, how does the max response read?
Answer: 44.1% (active)

Question: For `N#Cc1ccc(CSc2ncccn2)cc1`, which max response is on record?
Answer: 19.6% (active)

Question: With `O=C(COc1ccc(S(=O)(=O)Nc2cccc(C(F)(F)F)c2)cc1)N1CCOCC1` as the compound, how does the max response read?
Answer: -0.756%

Question: With `CC1CCCN(c2ccc(C(=O)NCCc3ccccc3)cn2)C1` (stereo not drawn) as the compound, how does the max response read?
Answer: 66.7% (active)

Question: With `COc1ccc(Cc2nc3ccc(C(=O)NCC4CCOCC4)cc3o2)cc1OC` as the compound, how does the max response read?
Answer: 23.6% (active)

Question: Which max response does the source give for `O=C1Oc2ccccc2C(=O)/C1=C/c1ccccc1O` here?
Answer: 12.4%

Question: With `Cc1cc(C)c(SCCc2ccncc2)c(C)c1` as the compound, how does the max response read?
Answer: 1.01%

Question: With `Cc1cc(C)cc(NC(=O)C2CCN(c3nc(C)cc(C)n3)CC2)c1` as the compound, how does the max response read?
Answer: -2.08%

Question: Which max response does the source give for `Cc1ccc(O)c(CNc2nc3ccccc3[nH]2)c1` here?
Answer: 19.7% (active)

Question: Which max response does the source give for `CS(=O)(=O)c1ccccc1C(=O)Nc1ccc2sccc2c1` here?
Answer: 1.56%

Question: With `CC/C(O)=C1\C(=O)CC(C)(C)CC1=NCCc1nc2ccccc2[nH]1` as the compound, how does the max response read?
Answer: 6.92%

Question: With `COc1ccc(OCc2cccc(C(=O)N3CCCC3)c2)cc1` as the compound, how does the max response read?
Answer: 59.3% (active)

Question: Which max response does the source give for `COc1ccc(C(=O)Nc2c(N)nc(SCC(=O)Nc3ccc(C(C)=O)cc3)[nH]c2=O)cc1` here?
Answer: 0.562%

Question: With `O=C(CN1CCN(S(=O)(=O)c2ccc(Br)cc2)CC1)Nc1ccccc1C(=O)c1ccccc1` as the compound, how does the max response read?
Answer: -0.92%

Question: With `CCCOC(=O)c1cc2ccccc2oc1=O` as the compound, how does the max response read?
Answer: 11.4%

Question: With `O=C(Nc1ccccc1)O/N=C1\CCCCC1c1ccc([N+](=O)[O-])cc1[N+](=O)[O-]` (stereo not drawn) as the compound, how does the max response read?
Answer: -0.778%

Question: With `CCN(CC)C(=O)CCC(=O)Nc1ccc(C(=O)OC)cc1` as the compound, how does the max response read?
Answer: 0.562%

Question: Which max response does the source give for `COc1ccccc1OCCn1c(SCC(N)=O)nc2ccccc21` here?
Answer: -1.3%

Question: For `Cn1c(SCC(=O)N2CCCC2)nnc1-c1ccc2c(c1)OCO2`, which max response is on record?
Answer: 18.9% (active)

Question: Which max response does the source give for `CCC(=C/c1sc2ccc3ccccc3c2[n+]1C)/C=C1\Sc2ccc3ccccc3c2N1C` here?
Answer: -3.42%

Question: For `CCN1CCC2(CCN(Cc3cn[nH]c3-c3ccc(OC)c(F)c3)C2)C1` (stereo not drawn), which max response is on record?
Answer: -2.52%

Question: For `CCOc1ccc(NC(=O)c2nc(SCC)ncc2Cl)cc1`, which max response is on record?
Answer: -5.84%

Question: For `O=C(Nc1ccc2c(c1)CCC2)c1cccc(S(=O)(=O)N2CCN(c3ccc(F)cc3)CC2)c1`, which max response is on record?
Answer: 18.6% (active)

Question: Which max response does the source give for `Cc1cccc(C)c1NC(=O)c1ccc(CN2CCc3ccccc3C2)cc1` here?
Answer: -1.05%

Question: With `Cc1nc2cc(NC(=O)Nc3cccc(F)c3)ccc2n1C` as the compound, how does the max response read?
Answer: 23% (active)

Question: Which max response does the source give for `O=[N+]([O-])c1cc(Cl)cc(/C=N/NC(=S)Nc2cc(S(=O)(=O)N3CCOCC3)ccc2Cl)c1O` here?
Answer: 6.73%

Question: Which max response does the source give for `COc1ccc(N(CC(=O)Nc2cc(OC)ccc2OC)S(=O)(=O)c2c(C)noc2C)cc1` here?
Answer: -6.58%

Question: Which max response does the source give for `O=C(NCc1ccco1)C(c1ccncc1)N(C(=O)Cn1nnc2ccccc21)c1ccccc1` (stereo not drawn) here?
Answer: -1.7%

Question: With `Cc1ccc2c(c1)N(CC(=O)N1CCOCC1)C(=O)CO2` as the compound, how does the max response read?
Answer: -3.08%

Question: Which max response does the source give for `CN(C)Cc1c(O)ccc2occ(C(O)c3ccccc3)c12` (stereo not drawn) here?
Answer: 17.6% (active)

Question: With `COc1ccccc1CNC(=O)C1CCN(C(=O)[C@@H]2Cc3ccccc3CN2)CC1` as the compound, how does the max response read?
Answer: 2.06%

Question: With `CC1CC(C)CN(CC(=O)N2c3ccccc3CCc3ccccc32)C1` (stereo not drawn) as the compound, how does the max response read?
Answer: -3.85%

Question: Which max response does the source give for `O=C(COC(=O)c1ccc(N2CCCC2=O)cc1)c1ccc(OC(F)F)cc1` here?
Answer: 2.45%

Question: For `Cc1cc(N2CCN(c3ccccc3)CC2)nc(N2CCOCC2)n1`, which max response is on record?
Answer: -2.2%

Question: Which max response does the source give for `CCC(C(=O)OCC(=O)Nc1ccc(C(=O)Nc2ccc(OC)cc2)cc1)c1ccccc1` (stereo not drawn) here?
Answer: 11.5%

Question: Which max response does the source give for `COCCNC(=O)C1CCN(C(=O)C2CC(=O)N(c3ccc(C)cc3)C2)CC1` (stereo not drawn) here?
Answer: 1.44%

Question: For `Oc1ccc(-n2nnnc2SCc2c(F)cccc2Cl)cc1`, which max response is on record?
Answer: -2.8%

Question: Which max response does the source give for `c1ccc(CCN2CN=C(Nc3nc4ccccc4o3)NC2)cc1` here?
Answer: 13.2%

Question: With `O=C1C(C=NCC2CCCO2)=C(O)c2ccccc21` (stereo not drawn) as the compound, how does the max response read?
Answer: 32.1% (active)

Question: For `COc1ccccc1NC(=O)CSc1nc2sc3c(c2c(=O)n1-c1ccccc1)CCN(C)C3`, which max response is on record?
Answer: 33.2% (active)

Question: Which max response does the source give for `CC(C)c1nnc(NC(=O)CCC(=O)N2CCN(c3cccc(Cl)c3)CC2)s1` here?
Answer: 4.84%

Question: For `CCc1ccc2[nH]c(=O)c(Cc3ccccc3)c(O)c2c1`, which max response is on record?
Answer: 0.407%

Question: With `COc1ccc(CN2CCCC(C(=O)N3CCCCC3)C2)cc1` (stereo not drawn) as the compound, how does the max response read?
Answer: -1.73%

Question: Which max response does the source give for `CCOC(=O)c1[nH]c2c(c1-c1ccccc1)C(=O)CC(c1ccc(Cl)cc1)C2` (stereo not drawn) here?
Answer: 5.07%

Question: For `O=C1CN(C(=O)c2cc(F)cc(F)c2)c2ccccc2N1`, which max response is on record?
Answer: -6.12%

Question: Which max response does the source give for `CCOC(=O)CSc1nnc(-c2ccco2)n1C` here?
Answer: -2.04%

Question: With `CC(=O)NS(=O)(=O)c1ccc2c(c1)Cc1cc(S(=O)(=O)NC(C)=O)ccc1-2` as the compound, how does the max response read?
Answer: -0.942%

Question: For `CCOc1ccccc1NC(=O)CCS(=O)(=O)c1cccc2nsnc12`, which max response is on record?
Answer: -6.23%
